Measured values taken from the supplement of paper PMC8975748.
Structures can show the parent of a compound that is named as a salt.

tested on: Saccharomyces cerevisiae BY4741 SeMeCo community; test: z-score of subpopulation abundance vs DMSO median, subpopulation auxotrophic for UM; higher = larger share of this subpopulation than in DMSO controls; conditions: 10 µM; 24 h; SM minimal medium; subpopulation (auxotrophy): UM
Method in brief: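 Automated confocal microscopy of paraformaldehyde-fixed cells was used to follow a Saccharomyces cerevisiae BY4741 community carrying four plasmids, each restoring one auxotrophy and encoding a distinct fluorescent protein. The community was pre-grown overnight to OD600 1.0, diluted to 0.3, and added at 70 µl to 384-well plates acoustically predosed with library drugs (10 µM final) for 24 h of growth in minimal SM medium. Single-auxotroph fluorescent strains set thresholds and autofluorescence correction, and each subpopulation's abundance was scored as a z-score against the vehicle-well median.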

Compound | z-score of subpopulation abundance
O=C(Cn1cnnn1)N[C@@H]1C(=O)N2C(C(=O)O)=C(CSc3nncs3)CS[C@H]12 [Ceftezole] | -0.37
C=C[C@]1(C)C[C@@H](OC(=O)CSC(C)(C)CNC(=O)[C@H](N)C(C)C)[C@]2(C)[C@H](C)CC[C@]3(CCC(=O)[C@H]32)[C@@H](C)[C@@H]1O [Valnemulin HCl] | 0.26
CN1CCN(CCCN2c3ccccc3Sc3ccc(C(F)(F)F)cc32)CC1 [Trifluoperazine 2HCl] | 0.11
CCCCCCCCN=c1ccn(CCCCCCCCCCn2ccc(=NCCCCCCCC)cc2)cc1 [Octenidine Dihydrochloride] | 13.5
Nc1ccc(S(=O)(=O)NC(=O)c2ccccc2)cc1 [Sulfabenzamide] | -1.04
COc1ccc(C(=O)NCc2ccc(OCCN(C)C)cc2)cc1OC [Itopride hydrochloride] | 0.38
COc1ccc(-c2nc3cc(C4=NNC(=O)CC4C)ccc3[nH]2)cc1 (configuration not stated) [Pimobendan] | -0.05
CC(C)N1CCN(c2ccc(OCC3COC(Cn4cncn4)(c4ccc(Cl)cc4Cl)O3)cc2)CC1 (configuration not stated) [Terconazole] | -0.8
COc1cc([C@@H]2c3cc4c(cc3[C@@H](O[C@@H]3O[C@@H]5CO[C@@H](c6cccs6)O[C@H]5[C@H](O)[C@H]3O)[C@H]3COC(=O)[C@H]23)OCO4)cc(OC)c1O [Teniposide] | 0.67
COc1ccc2c(c1)c(CC(=O)O)c(C)n2C(=O)c1ccc(Cl)cc1 [Indomethacin] | 1.08
CC1(C)S[C@@H]2[C@H](NC(=O)Cc3ccccc3)C(=O)N2[C@H]1C(=O)O [Benzylpenicillin potassium] | -0.02
NC(=O)c1cnccn1 [Pyrazinamide] | 1.23
Cc1nnc(NS(=O)(=O)c2ccc(N)cc2)s1 [Sulfamethizole] | -0.65
CN[C@@H]1[C@H](O[C@H]2[C@H](O[C@H]3[C@H](O)[C@@H](O)[C@H](N=C(N)N)[C@@H](O)[C@@H]3N=C(N)N)O[C@@H](C)[C@]2(O)C=O)O[C@@H](CO)[C@H](O)[C@H]1O [Streptomycin sulfate] | 0.8
O=c1[nH]cnc2c1ncn2[C@@H]1O[C@H](CO)[C@@H](O)[C@H]1O [Isoprinosine] | -0.74
C=C1c2cccc(O)c2C(O)=C2C(=O)[C@]3(O)C(O)=C(C(N)=O)C(=O)[C@@H](N(C)C)[C@@H]3[C@@H](O)[C@H]12 [Methacycline HCl] | -0.59

Compound | z-score of subpopulation abundance
COC(=O)C1=C(C)NC(C)=C(C(=O)OC)C1c1ccccc1[N+](=O)[O-] [Nifedipine] | 0.26
Nc1ccc(S(=O)(=O)c2ccc(N)cc2)cc1 [Dapson] | 0.45
NC(CO)(CO)CO [Trometamol] | 0.88
Nc1nc(=O)[nH]cc1F [Flucytosine] | 1.6
CO[C@@H]1[C@@H](O[C@@H]2O[C@H](C)[C@@H](O[C@H]3C[C@@](C)(O)[C@@H](O)[C@H](C)O3)[C@H](N(C)C)[C@H]2O)[C@@H](CC=O)C[C@@H](C)[C@@H](O[C@H]2CC[C@H](N(C)C)[C@@H](C)O2)/C=C/C=C/C[C@@H](C)OC(=O)C[C@H]1OC(C)=O [Acetylspiramycin (ASPM)] | -0.94
C[C@]12CC[C@@H]3c4ccc(OS(=O)(=O)O)cc4CC[C@H]3[C@@H]1CCC2=O [Estropipate] | 0.16
COc1ccnc(C[S+]([O-])c2nc3cc(-n4cccc4)ccc3[nH]2)c1C (configuration not stated) [Ilaprazole sodium] | -1.01
c1ccc(-c2ccc(C(c3ccccc3)n3ccnc3)cc2)cc1 (configuration not stated) [Bifonazole] | 0.46
CO/N=C(\C(=O)N[C@@H]1C(=O)N2C(C(=O)O)=CCS[C@H]12)c1csc(N)n1 [Ceftizoxime] | -0.98
CN(C)[C@@H]1C(=O)C(C(N)=O)=C(O)[C@@]2(O)C(=O)C3=C(O)c4c(O)ccc(Cl)c4[C@@H](O)[C@H]3C[C@@H]12 [Demeclocycline HCl] | -0.64
C#C[C@]1(O)CC[C@H]2[C@@H]3CCC4=Cc5oncc5C[C@]4(C)[C@H]3CC[C@@]21C [Danazol] | 0.52
Nc1c(Br)cc(Br)cc1CN[C@H]1CC[C@H](O)CC1 [Ambroxol HCl] | -0.8
CCOC(=O)c1ccc(N)cc1 [Benzocaine] | -0.58
O=C1c2c(O)ccc(O)c2C(=O)c2c(NCCNCCO)ccc(NCCNCCO)c21 [Mitoxantrone 2HCl] | -8.31
c1ccc2[nH]c(-c3cscn3)nc2c1 [Thiabendazole] | -0.41
C[C@@H](O)[C@H]1C(=O)N2C(C(=O)[O-])=C(SC3Cn4cnc[n+]4C3)[C@H](C)[C@H]12 (some centres not stated) [Biapenem] | -0.17
